Measurements reported in the supplement of paper PMC12494721.
Where a name gives a salt, the structure may show the parent alone. Unmarked numbers belong to inactive results.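 How the source made its calls: for the amine columns active = adjusted P below 0.05 in both replicates with a change the same way and a mean fold change under 0.8 or over 1.25; inactive = the rest.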

system: Escherichia coli IAI1; assay: fold change of Putrescine concentration vs plate DMSO controls (fold change (ratio)); higher = more amine produced, active = hit call of the paper (significant change in both replicates, either direction); settings: incubation time: 27 h, anaerobic, 37 °C
Method in brief: (§1)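 In 80 µL wells, cultures of four gut bacterial strains in mGAM started at OD 0.1 before a 1:1 dilution and grew anaerobically at 37 °C for 27 h. Compounds were added to 20 µM final, except sweeteners at 50 µM final. After extraction of whole cultures with cold acetonitrile/methanol plus 0.1% formic acid and centrifugation, amines were measured by LC–triple-quadrupole MS in dynamic MRM mode against external calibration curves, with within-batch drift correction. Values give fold change over DMSO controls on the same plate, averaged across 2 biological replicates.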

Row | SMILES | fold change of Putrescine concentration
1 | O=C1C(CC[S+]([O-])c2ccccc2)C(=O)N(c2ccccc2)N1c1ccccc1 (centres undefined) [Sulfinpyrazone] (20 µM) | 0.978
2 | CCC(C)C(C(=O)OCC[N+](C)(CC)CC)c1ccccc1 (centres undefined) [Valethamate bromide] (20 µM) | 1.05
3 | CCOC(=O)C1=C(C)NC(C)=C(C(=O)OC)C1c1cccc(Cl)c1Cl (centres undefined) [Felodipine] (20 µM) | 1.04
4 | COc1c(N2C[C@@H]3CCCN[C@@H]3C2)c(F)cc2c(=O)c(C(=O)O)cn(C3CC3)c12 [Moxifloxacin] (20 µM) | 0.828
5 | C[C@H]1COc2c(N3CCN(C)CC3)c(F)cc3c(=O)c(C(=O)O)cn1c23 [Levofloxacin] (20 µM) | 0.521 (active)
6 | NC(=O)c1cc[n+](CC2=C(C(=O)O)N3C(=O)[C@@H](NC(=O)C(c4ccccc4)S(=O)(=O)[O-])[C@H]3SC2)cc1 (some centres undefined) [Cefsulodin Sodium Salt Hydrate] (20 µM) | 1.06
7 | CO[C@@]1(NC(=O)CSCC#N)C(=O)N2C(C(=O)O)=C(CSc3nnnn3C)CS[C@@H]21 [Cefmetazole sodium salt] (20 µM) | 0.284 (active)
8 | CCN1CCN(C(=O)N[C@@H](C(=O)N[C@@H]2C(=O)N3C(C(=O)O)=C(CSc4nnnn4C)CS[C@H]23)c2ccc(O)cc2)C(=O)C1=O [Cefoperazone dihydrate] (20 µM) | 0.451
9 | CC/C(=C(\c1ccccc1)c1ccc(OCCN(C)C)cc1)c1ccccc1 [Tamoxifen citrate] (20 µM) | 1.06
10 | C#C[C@]1(O)CC[C@H]2[C@@H]3CCC4=CCCC[C@@H]4[C@H]3CC[C@@]21C [Lynestrenol] (20 µM) | 1.13

system: Klebsiella aerogenes DSM 30053; assay: as above; settings: incubation time: 27 h, anaerobic, 37 °C
Method in brief: as §1

Row | SMILES | fold change of Putrescine concentration
11 | CC(=O)Nc1ccc(O)cc1 [Acetaminophen] (20 µM) | 1
12 | CC(C)(C)CC(C)(C)c1ccc(OCCOCC[N+](C)(C)Cc2ccccc2)cc1 [Benzethonium chloride] (20 µM) | 1.01
13 | C[C@H]1[C@H](NC(=O)/C(=N\OC(C)(C)C(=O)O)c2csc(N)n2)C(=O)N1S(=O)(=O)O [Aztreonam] (20 µM) | 1.13
14 | Nc1ccn([C@@H]2CS[C@H](CO)O2)c(=O)n1 [Lamivudine] (20 µM) | 1.03
15 | Cc1nnc(SCC2=C(C(=O)O)N3C(=O)[C@@H](NC(=O)Cn4cnnn4)[C@H]3SC2)s1 [Cefazolin sodium salt] (20 µM) | 1.03
16 | CN(C)CCCN1c2ccccc2CCc2ccccc21 [Imipramine hydrochloride] (20 µM) | 0.943
17 | Clc1ccccc1CN1CCc2sccc2C1 [Ticlopidine hydrochloride] (20 µM) | 0.989
18 | COc1ccc(CCN(C)CCCC(C#N)(c2ccc(OC)c(OC)c2)C(C)C)cc1OC (centres undefined) [Verapamil hydrochloride] (20 µM) | 0.906
19 | Cc1cnc(NC(=O)C2=C(O)c3ccccc3S(=O)(=O)N2C)s1 [Meloxicam] (20 µM) | 0.995
20 | C=C[C@H]1CN2CC[C@H]1C[C@@H]2[C@@H](O)c1ccnc2ccc(OC)cc12 [Quinidine hydrochloride monohydrate] (20 µM) | 1.05
21 | C[C@H](CS)C(=O)N1CCC[C@H]1C(=O)O [Captopril] (20 µM) | 1
22 | CC(C)Cc1ccc([C@H](C)C(=O)O)cc1 [(S,+) Ibuprofen] (20 µM) | 1.03
23 | O=C(O)CCNC(=O)c1ccccc1 [Betamipron] (20 µM) | 1
24 | CCc1c2c(nc3ccc(OC(=O)N4CCC(N5CCCCC5)CC4)cc13)-c1cc3c(c(=O)n1C2)COC(=O)[C@]3(O)CC [Irinotecan hydrochloride trihydrate] (20 µM) | 1
25 | Nc1nc2c(ncn2COCCO)c(=O)[nH]1 [Acyclovir] (20 µM) | 0.983
26 | Nc1ncn(C2OC(CO)C(O)C2O)c(=O)n1 (centres undefined) [Azacytidine-5] (20 µM) | 1.01
27 | CCN(CC)CCNC(=O)c1ccc(N)cc1 [Procainamide hydrochloride] (20 µM) | 0.987
28 | O=C(O)c1cn(C2CC2)c2cc(N3CCNCC3)c(F)cc2c1=O [Ciprofloxacin hydrochloride monohydrate] (20 µM) | 0.573
29 | COc1cc(Cc2cnc(N)nc2N)cc(OC)c1OC [Trimethoprim] (20 µM) | 1.22
30 | O=C1C(=O)c2ccccc2C(O)=C1C1CCC(c2ccc(Cl)cc2)CC1 (centres undefined) [Atovaquone] (20 µM) | 1.03

Row | SMILES | fold change of Putrescine concentration
31 | CC[C@]12CCCN3CCc4c(n(c5ccccc45)[C@@](O)(C(=O)OC)C1)[C@@H]32 [Vincamine] (20 µM) | 1
32 | Cc1noc(NS(=O)(=O)c2ccc(N)cc2)c1C [Sulfisoxazole] (20 µM) | 1.02
33 | Cc1ccc(NC(=O)c2ccc(CN3CCN(C)CC3)cc2)cc1Nc1nccc(-c2cccnc2)n1 [Imatinib] (20 µM) | 0.962
34 | COc1cc2nc(N3CCN(C(=O)c4ccco4)CC3)nc(N)c2cc1OC [Prazosin hydrochloride] (20 µM) | 1.02
35 | CCOC(=O)C1=C(COCCN)NC(C)=C(C(=O)OC)C1c1ccccc1Cl (centres undefined) [Amlodipine] (20 µM) | 1.03
36 | CN1[C@@H]2CC[C@H]1CC(OC(=O)C(O)c1ccccc1)C2 (mixture of isomers) [(R,S) Homatropine hydrobromide] (20 µM) | 0.995
37 | CO/N=C(\C(=O)N[C@@H]1C(=O)N2C(C(=O)O)=C(C[N+]3(C)CCCC3)CS[C@H]12)c1csc(N)n1 [Cefepime hydrochloride] (20 µM) | 0.361 (active)
38 | CCn1cc(C(=O)O)c(=O)c2cc(F)c(N3CCN(C)CC3)cc21 [Pefloxacin] (20 µM) | 1.05
39 | CN(CCOc1ccc(NS(C)(=O)=O)cc1)CCc1ccc(NS(C)(=O)=O)cc1 [Dofetilide] (20 µM) | 0.984
40 | O=C1C(CC[S+]([O-])c2ccccc2)C(=O)N(c2ccccc2)N1c1ccccc1 (centres undefined) [Sulfinpyrazone] (20 µM) | 1.04
41 | CCC(C)C(C(=O)OCC[N+](C)(CC)CC)c1ccccc1 (centres undefined) [Valethamate bromide] (20 µM) | 1.02
42 | CCOC(=O)C1=C(C)NC(C)=C(C(=O)OC)C1c1cccc(Cl)c1Cl (centres undefined) [Felodipine] (20 µM) | 0.97
43 | COc1c(N2C[C@@H]3CCCN[C@@H]3C2)c(F)cc2c(=O)c(C(=O)O)cn(C3CC3)c12 [Moxifloxacin] (20 µM) | 0.915
44 | C[C@H]1COc2c(N3CCN(C)CC3)c(F)cc3c(=O)c(C(=O)O)cn1c23 [Levofloxacin] (20 µM) | 0.657 (active)
45 | NC(=O)c1cc[n+](CC2=C(C(=O)O)N3C(=O)[C@@H](NC(=O)C(c4ccccc4)S(=O)(=O)[O-])[C@H]3SC2)cc1 (some centres undefined) [Cefsulodin Sodium Salt Hydrate] (20 µM) | 0.997
46 | CO[C@@]1(NC(=O)CSCC#N)C(=O)N2C(C(=O)O)=C(CSc3nnnn3C)CS[C@@H]21 [Cefmetazole sodium salt] (20 µM) | 1.05
47 | CCN1CCN(C(=O)N[C@@H](C(=O)N[C@@H]2C(=O)N3C(C(=O)O)=C(CSc4nnnn4C)CS[C@H]23)c2ccc(O)cc2)C(=O)C1=O [Cefoperazone dihydrate] (20 µM) | 0.86
48 | CC/C(=C(\c1ccccc1)c1ccc(OCCN(C)C)cc1)c1ccccc1 [Tamoxifen citrate] (20 µM) | 0.989
49 | C#C[C@]1(O)CC[C@H]2[C@@H]3CCC4=CCCC[C@@H]4[C@H]3CC[C@@]21C [Lynestrenol] (20 µM) | 1.02
